Results from PubChem BioAssay AID488977 (Johns Hopkins Ion Channel Center, 2010).
Screen size: about 310,000 compounds; about 1,500 (0.48%) were called active.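 How the source made its calls: active means initial fluorescence not abnormally high and integrated response B-score, plate-corrected, over 3 SD above library mean; inactive means the rest.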 The sample as a whole holds a higher share of actives than the screen did. A structure can be active in one record and inactive in another.

target: High affinity choline transporter 1 (Homo sapiens) (UniProt Q9GZV3); experiment: CHT positive allosteric modulators, primary screen, cell-based, membrane potential dye, choline EC20 (AID 488977); settings: CHT-expressing cells, at 10 µM, LV-AA mutant CHT in HEK293 cells; hits give high values
Sequence (Q9GZV3 whole entry, looked up): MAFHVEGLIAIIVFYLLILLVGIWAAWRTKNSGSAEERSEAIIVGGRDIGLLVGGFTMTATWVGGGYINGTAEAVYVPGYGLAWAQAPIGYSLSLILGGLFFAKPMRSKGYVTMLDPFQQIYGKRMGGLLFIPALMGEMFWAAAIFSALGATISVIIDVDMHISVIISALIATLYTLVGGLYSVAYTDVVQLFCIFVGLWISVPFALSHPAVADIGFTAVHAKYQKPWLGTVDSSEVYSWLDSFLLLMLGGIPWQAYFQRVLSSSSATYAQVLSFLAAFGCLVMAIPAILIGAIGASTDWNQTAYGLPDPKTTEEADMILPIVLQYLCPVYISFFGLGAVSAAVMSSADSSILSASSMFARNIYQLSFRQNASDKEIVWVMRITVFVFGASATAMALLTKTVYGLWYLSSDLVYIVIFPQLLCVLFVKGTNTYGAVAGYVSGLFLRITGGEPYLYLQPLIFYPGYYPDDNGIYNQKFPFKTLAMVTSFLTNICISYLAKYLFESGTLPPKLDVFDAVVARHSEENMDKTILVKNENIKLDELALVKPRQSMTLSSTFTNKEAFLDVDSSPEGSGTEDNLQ

SMILES	B-score	outcome
CCN1CCN(c2c(Cl)cccc2NC(=O)c2ccc(Br)o2)CC1	8.41 (active)	
COc1cc2nc(N3CCN(C(=O)[C@@H]4CCCO4)CC3)nc(N)c2cc1OC	8.15 (active)	
CCCCCN(C(=O)CCC(=O)OCCOc1ccc(OC)cc1)c1c(N)n(CCCC)c(=O)[nH]c1=O	inactive	
CC(=O)Nc1ccc(C(=O)Nc2cccc(S(=O)(=O)NC3=NCCC3)c2)cc1	inactive	
Cc1cccn2c(=O)c3cc(C#N)c(=O)n(CCCN4CCOCC4)c3nc12	7.22 (active)	
CCN1C(=S)N[C@@H](CCc2ccccc2)[C@H](C(=O)OC)[C@H]1C	inactive	
Cc1ccc(CNC(=O)c2cc(-c3ccccc3C)n(CC3CC(c4cccc([N+](=O)[O-])c4)=NO3)n2)cc1 (stereo not given)	inactive	
CCC(=O)c1ccc(N2CCN(C(=O)c3cc([N+](=O)[O-])ccc3F)CC2)c(F)c1	inactive	
C1=C(CCNc2ncnc3c2cnn3-c2ccccc2)CCCC1	inactive	
OCc1ccc(-c2ccccc2)c(-c2ccccc2)c1	inactive	
Fc1ccccc1COc1cccc2cccnc12	inactive	
CCN(CC)c1ccc(S(=O)(=O)N2CCCCC2)cc1NC(=O)C1=COCCO1	inactive	
Cc1ccc(C(=O)NC2CCCC(C)C2C)cc1S(=O)(=O)N1CCCCC1 (stereo not given)	inactive	
O=C(O)c1ccc2c(=O)n3c(nc2c1)/C(=C/c1ccc(Cl)c([N+](=O)[O-])c1)CC3	inactive	
COc1cc2c(cc1OC)C(C(C)C)=NC(C)(C)C2	inactive	
COc1ccccc1CCC(=O)NNC(=O)c1ccncc1	inactive	
CN(C)/C=C/C(=O)c1cnc2sccn2c1=O	6.34 (active)	
COc1ccccc1C1C2=C(COC2=O)Nc2cc3c(cc21)OCO3 (stereo not given)	inactive	
COC(=O)c1ccc(SCc2ccccc2)nc1	inactive	
N#Cc1ccc(/C=C2\CCn3c2nc2cc(C(=O)O)ccc2c3=O)cc1	6.78 (active)	

SMILES	B-score	outcome
Cc1nnc(C)c2c(C)n(N)c(C)c12	9.77 (active)	
Cc1ccc(/C=C2\CCn3c2nc2cc(C(=O)O)ccc2c3=O)c(C)c1	inactive	
COc1ccc(C(=O)CN(C(=O)c2ccc(Cl)cc2)N2C(=O)c3ccccc3C2=O)cc1	inactive	
COc1ccccc1C(=O)Nc1ccccc1C(=O)Nc1ccccc1	inactive	
c1ccc(Nc2nc(N3CCOCC3)c3ccccc3n2)cc1	inactive	
COc1ccc(-c2cc(C(=O)N/N=C/c3cccnc3)c3ccccc3n2)c(OC)c1	inactive	
O=C(Cc1ccc(S(=O)(=O)N2CCOCC2)s1)N1CCN(c2ccc(C(F)(F)F)cc2[N+](=O)[O-])CC1	inactive	
CCN1C(=O)[C@H]2[C@@H](c3ccc(-c4ccc(F)cc4)cc3)N[C@@](Cc3ccccc3)(C(=O)OC)[C@H]2C1=O	inactive	
COc1ccc(NC(=O)CN(C)C(=O)CC2CCCCC2)cc1	inactive	
CN(Cc1ccccc1F)C(=O)C(Cc1ccccc1)NC(=O)c1ccccc1 (stereo not given)	inactive	
Cc1ccc(C(=O)C[n+]2cc(-c3ccccc3)n3c2CCCCC3)cc1	7.44 (active)	inactive
Cc1ccc(-c2cc(=O)[nH]c(NCc3ccccc3)n2)cc1	inactive	
Cc1ccc(-n2c(C)cc(/C=N\NC(=O)CC(=O)NC(C)C)c2C)cc1	11.1 (active)	
CC1=CC(C)(C)N(C(=O)CSc2nccn2C)c2cc(C)ccc21	inactive	
COc1ccc2nc(/N=C(\N)NC(=O)Nc3ccccc3)nc(C)c2c1	inactive	
Cc1cc(C)cc(NC(=O)COc2coc(CN3CCN(c4ccccc4)CC3)cc2=O)c1	inactive	
Cc1cccc(-c2nc(Nc3ccc(O)cc3)c3ccccc3n2)c1	inactive	
c1ccc2c(C[n+]3csc4ccccc43)cccc2c1	inactive	
COc1ccc(NC(=O)CCC(=O)N2CCN(S(=O)(=O)c3ccc(C)cc3)CC2)c(OC)c1	inactive	
CC(=O)Oc1ccc(-c2nc3c(C)cccc3c(=O)o2)cc1	inactive	

SMILES	B-score	outcome
COc1cccc(OCC(=O)Nc2ccccc2C(N)=O)c1	inactive	
Cc1ccc(S(=O)(=O)N2CCC(C(=O)NCCC3=CCCCC3)CC2)cc1C	inactive	
Cn1c(=O)n(C)c2cc(C(=O)Nc3ccc(Br)cc3)ccc21	inactive	
C=CCNc1nnc(SCC(=O)N2CCCCC2)c2ccccc12	inactive	
Cc1nc(N=C(N)N)nc2c(C)cccc12	7.11 (active)	
Cn1cc[n+](C)c1COc1ccc(C=O)cc1	inactive	
Cc1ccc(NC(=O)c2cnc(SCC(=O)NCC3CCCO3)n(C)c2=O)cc1 (stereo not given)	inactive	
COc1ccc(/C=N/NC(=O)c2cc(-c3cccc(C)c3)nc3ccccc23)cc1O	inactive	
O=C1c2ccccc2C(=O)c2c1cccc2N1CCN(Cc2ccccc2)CC1	inactive	
CCOC(=O)C(C)Sc1nc2ccccc2c(=O)n1CC1CCCCC1 (stereo not given)	inactive	
CN1CCN(c2cc3c(cc2F)c(=O)c(C(=O)O)cn3CCF)CC1	inactive	
Cc1ccc(OCCCn2c(=O)oc3ccccc32)cc1	inactive	
COc1ccc(/C=C2\SC(=S)N(CCCC(=O)NC3CCCC3)C2=O)cc1OC	inactive	
CCCCCCCCn1c2c(c(=N)c3c1CCC3)CCCC2	12.2 (active)	
O=C1c2ccccc2C(=O)c2c1cccc2N1CCN(CCO)CC1	8.6 (active)	
COc1ccc(C(=NN)c2ccc(OC)cc2)cc1	inactive	
COc1ccc(CCNC(=O)C(=O)NCC2CCCN2S(=O)(=O)c2cccs2)cc1OC (stereo not given)	inactive	
CCN1C(=O)[C@@H]2[C@@H](c3ccc(-c4ccc(OC)cc4)c(OC)c3)N3CCC[C@@]3(C(=O)OC)[C@@H]2C1=O	inactive	
CCCCn1c(N)c(N(CCC(C)C)C(=O)c2ccc(COc3ccccc3)o2)c(=O)[nH]c1=O	12.1 (active)	
